A short description of experiment [1]: qHTS of pediatric cancer cell lines to identify multiple opportunities for drug repurposing: Primary screen for U-2 OS cells (AID 1347096).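 Note: plate controls were DMSO wells for no effect and bortezomib positive control wells for full effect; nearly all actives have a fitted effect of over 50% in size.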 In a few lines: (§1)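 Viability after 48 h compound treatment at 37C, 500-1,000 cells/well, read as ATP luminescence with CellTiter-Glo. Primary screens used 11-point (MIPE, 0.78 nM-46 µM) or 8-point (NPC, 0.59 nM-46 µM) final concentrations; follow-up screens used 11-point dilutions.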
On the technique in general: qHTS replaces the single test concentration by a dilution series.

Experiment [2] can be described thus: qHTS of pediatric cancer cell lines to identify multiple opportunities for drug repurposing: Primary screen for SK-N-SH cells (AID 1347098).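 For activity change, negative = cytotoxic: DMSO served as neutral control and bortezomib at 2.3 µM as positive control; % is set by controls: 0 for no effect and ±100 for the full control effect.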 Note: nearly all actives have a fitted effect of over 65% in size. Note: potency is the fitted concentration of half-maximal effect. In a few lines: (§2)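 Cells (500-1,000/well) rested 5 h, then received compounds for 48 h; metabolically active cells were measured by CellTiter-Glo luminescence. Final concentrations spanned up to 46 µM (MIPE, 11-point) or 0.59 nM-46 µM (NPC, 8-point) in primary screens, 11-point in follow-ups.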

Experiment [3] can be described thus: qHTS of pediatric cancer cell lines to identify multiple opportunities for drug repurposing: Primary screen for NB1643 cells (AID 1347099).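 For activity change, negative = cytotoxic: plate controls were DMSO neutral control for no effect and bortezomib positive control for full effect.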 Note: nearly all actives have a fitted effect of over 50% in size. Note: potency is the fitted concentration of half-maximal effect. An outline of the steps:
(§3)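 Phenotypic viability qHTS, 48 h compound exposure, CellTiter-Glo luminescence read-out; multi-concentration dosing so that potency and efficacy derive directly from the primary screen's curves.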

The nature of experiment [4]: qHTS of pediatric cancer cell lines to identify multiple opportunities for drug repurposing: Primary screen for LAN-5 cells (AID 1347100).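 For activity change, negative = cytotoxic: plate controls were DMSO neutral control for no effect and bortezomib positive control for full effect.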 Note: potency is the fitted concentration of half-maximal effect. In a few lines: as §1
The nature of experiment [5]: qHTS of pediatric cancer cell lines to identify multiple opportunities for drug repurposing: Primary screen for BT-12 cells (AID 1347101).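 For activity change, negative = cytotoxic: plate controls were DMSO for no effect and bortezomib positive control for full effect.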 Note: nearly all actives have a fitted effect of over 25% in size. Note: potency is the fitted concentration of half-maximal effect. In a few lines:
as §2

Experiment [6] in a line: qHTS of pediatric cancer cell lines to identify multiple opportunities for drug repurposing: Primary screen for OHS-50 cells (AID 1347103).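 For activity change, negative = cytotoxic: plate controls were DMSO neutral control for no effect and bortezomib positive control for full effect.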 Note: nearly all actives have a fitted effect of over 40% in size. Note: potency is the fitted concentration of half-maximal effect. An outline of the steps: as §2
The nature of experiment [7]: qHTS of pediatric cancer cell lines to identify multiple opportunities for drug repurposing: Primary screen for RD cells (AID 1347104).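 For activity change, negative = cytotoxic: plate controls were DMSO for no effect and bortezomib for full effect.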 Note: nearly all actives have a fitted effect of over 55% in size. Note: potency is the fitted concentration of half-maximal effect. An outline of the steps:
as §3

Experiment [8] is described as follows: qHTS of pediatric cancer cell lines to identify multiple opportunities for drug repurposing: Primary screen for MG 63 (6-TG R) cells (AID 1347105). For activity change, negative = cytotoxic: % is set by controls: 0 for no effect and ±100 for the full control effect. Note: nearly all actives have a fitted effect of over 50% in size. Note: potency is the fitted concentration of half-maximal effect. In a few lines:
as §3

Experiment [9] in a line: qHTS of pediatric cancer cell lines to identify multiple opportunities for drug repurposing: Primary screen for Rh18 cells (AID 1347102). For activity change, negative = cytotoxic: % is set by controls: 0 for no effect and ±100 for the full control effect. Note: nearly all actives have a fitted effect of over 65% in size. Note: potency is the fitted concentration of half-maximal effect. In a few lines: as §1
Experiment [10] can be described thus: qHTS of pediatric cancer cell lines to identify multiple opportunities for drug repurposing: Primary screen for Saos-2 cells (AID 1347097). Note: potency is the fitted concentration of half-maximal effect; nearly all actives have a fitted effect of over 40% in size. An outline of the steps:
as §3

Molecules are shown by their SMILES. Values joined by “and” are separate entries in the source; they are usually repeats but may differ in a detail not shown here. Equal values may be shown once. Inconclusive results are not listed. A number with no mark means an inactive call. Active and inactive are the calls of the source. Calls come from the whole dose curve; as a rule, active = well fitted curve in the direction sought with a large enough effect; inconclusive = small, poorly fitted or top-dose-only effect, or another doubt; inactive = no such curve, though single readings can be large; an effect the other way counts as inactive or inconclusive.

With `C[C@]12CC[C@H]3[C@@H](CCC4=CC(=O)CC[C@@H]43)[C@@H]1CC[C@@H]2OC(=O)CCc1ccccc1`, the Potency result in experiment [1], in experiment [2], in [3], in experiment [4], in experiment [5] and in experiment [6] was “inactive” in each case. The Potency entry in [7] and in experiment [8] was “inactive” in each case.

Regarding `CCN(CC)C(=O)N[C@@H]1C=C2c3cccc4[nH]cc(c34)C[C@@H]2N(C)C1`, the Potency result in experiment [1], in [2], in [3], in experiment [4], in experiment [5] and in experiment [9] was “inactive” throughout. Besides, the Potency result in experiment [6] and in [7] was “inactive” throughout.

Regarding `C[C@]12CCC(=O)C(O)=C1CC[C@@H]1[C@@H]2CC[C@]2(C)C(=O)CC[C@@H]12`, the Potency result in experiment [1], in [2], in experiment [3], in experiment [4], in [5] and in experiment [6] was “inactive” each time. The Potency result in experiment [7] was “inactive”.

`N[C@@H](Cc1ccc(N(CCCl)CCCl)cc1)C(=O)O`: the Potency entry in experiment [1] and in experiment [7] was “inactive” each time. In addition, the Potency in [10] was 26.6 µM (active) and 16.6 µM (active); in experiment [3], 9.44 µM (active) and 16.6 µM (active); in experiment [4], 5.96 µM (active) and 3.72 µM (active); in experiment [9], 21.1 µM (active); in experiment [6], 9.78 µM (active) and 3.85 µM (active); in [8], 16.8 µM (active) and 18.7 µM (active).

In the case of `CC[N+](CC)(CC)CC`, the Potency entry in experiment [1], in [2], in experiment [3], in experiment [4], in [5] and in [9] was “inactive” in each case. Also, the Potency entry in [6] and in experiment [7] was “inactive” each time.

`CCN(CC)CCN1C(=O)CN=C(c2ccccc2F)c2cc(Cl)ccc21`: the Potency entry in experiment [1], in experiment [2], in [3], in experiment [4], in experiment [5] and in [7] was “inactive” in each case. The Potency result in [8] was “inactive”.

With `C=C1C[C@@H]2[C@H](CC[C@]3(C)C(=O)CC[C@@H]23)[C@@]2(C)C=CC(=O)C=C12`, the Potency result in experiment [1], in [2], in [3], in [4], in experiment [9] and in experiment [7] was “inactive” throughout.

As for `COc1ccccc1N1CCNCC1`, the Potency entry in experiment [1], in experiment [2], in experiment [3], in experiment [4], in [5] and in experiment [6] was “inactive” in each case. Further, the Potency result in [7] and in experiment [8] was “inactive” in each case.

Take `O=C(NC(O)C(Cl)(Cl)Cl)NC(O)C(Cl)(Cl)Cl` (configuration not stated): the Potency result in experiment [1], in experiment [3], in [4], in experiment [5], in experiment [6] and in experiment [7] was “inactive” in each case. Also, the Potency entry in experiment [8] was “inactive”.

In the case of `Cn1cc(C2=C(c3cn(C4CCN(Cc5ccccn5)CC4)c4ccccc34)C(=O)NC2=O)c2ccccc21`, the Potency entry in experiment [1], in [2], in experiment [3], in experiment [5] and in experiment [7] was “inactive” in each case.

For `C=C(C)[C@H]1Cc2c(ccc3c2O[C@@H]2COc4cc(OC)c(OC)cc4[C@@H]2C3=O)O1`, the Potency is 944 nM (active) in experiment [10]; 1.68 µM (active) and 526 nM (active) in experiment [4]; 87.1 nM (active) and 122 nM (active) in experiment [5]; 138 nM (active) and 243 nM (active) in experiment [6].

Regarding `CCC(=O)C(CC(C)N(C)C)(c1ccccc1)c1ccccc1` (configuration not stated), the Potency result in experiment [1], in experiment [3] and in experiment [4] was “inactive” in each case. Also, the Potency in experiment [6] was 22.5 µM (active).

As for `c1ccc(C2CC2)c(OCC2=NCCN2)c1`, the Potency entry in experiment [1], in [2], in experiment [3], in experiment [4], in [5] and in [7] was “inactive” in each case. In addition, the Potency entry in [8] is “inactive”.

As to `CCOC(=O)C1(c2ccccc2)CCN(CCC(C#N)(c2ccccc2)c2ccccc2)CC1`, the Potency result in [1] and in [2] was “inactive” in each case. Further, in experiment [6], the Potency is 12.3 µM (active).

On to `C[C@]12C/C(=C/O)C(=O)C[C@@H]1CC[C@@H]1[C@@H]2CC[C@@]2(C)[C@H]1CC[C@]2(C)O`, for which the Potency result in experiment [1], in experiment [7] and in experiment [8] was “inactive” in each case.

In the case of `CCC1(C2=NCCN2)Cc2ccccc2O1` (configuration not stated), the Potency result in [1], in [3], in experiment [4], in [5], in [6] and in experiment [7] was “inactive” each time. In experiment [8], the Potency result is “inactive”.

Regarding `Oc1cc(Cl)ccc1Oc1ccc(Cl)cc1Cl`, the Potency entry in experiment [1] was “inactive”. Further, the Potency in experiment [2] was 11.4 µM (active) and 27.3 µM (active); in [3], 35.1 µM (active); in [5], 20.5 µM (active); in experiment [6], 28.9 µM (active); in experiment [7] it was 39.4 µM (active) and 23.7 µM (active).

For the compound `Cc1ccc2c(c1)C1CN(C)CCC1N2` (configuration not stated), the Potency result in experiment [1], in [2], in experiment [3], in [4], in experiment [5] and in [6] was “inactive” throughout. In addition, the Potency entry in [7] and in experiment [8] was “inactive” in each case.

`CN(C)[C@@H]1C(=O)C(C(N)=O)=C(O)[C@@]2(O)C(=O)C3=C(O)c4c(O)cccc4[C@@](C)(O)[C@H]3C[C@@H]12`: the Potency entry in experiment [1], in experiment [2], in [4], in experiment [6], in experiment [7] and in [8] was “inactive” each time.

For `C[C@@H]1[C@@H](C(=O)C[C@H]2O[C@@H]3O[C@]4(C)CC[C@@H]5[C@H](C)CC[C@@H]([C@H]2C)[C@@]35OO4)O[C@@H]2O[C@]3(C)CC[C@H]4[C@H](C)CC[C@@H]1[C@@]24OO3`, the Potency result in experiment [1], in [9] and in [8] was “inactive” in each case. Besides, the Potency was 4.69 µM (active) in experiment [3], 16.6 µM (active) in experiment [4], 0.432 µM (active) in experiment [5] and 0.385 µM (active) in experiment [6].

Turning to `NCC(CC(=O)O)c1ccc(Cl)cc1` (configuration not stated), the activity change, negative = cytotoxic in [1] was -3.85% [at 0.597 µM]; in experiment [3] it was -5.29% [at 0.597 µM]; in experiment [4], -9.23% [at 0.597 µM]; in experiment [5], 1.13% [at 0.745 µM]; in experiment [9] it was -2.74% [at 0.597 µM]; in experiment [6], -11.1% [at 0.73 µM]. Further, the figures for the activity change, negative = cytotoxic in [7] and in [8] were 1.05% [at 0.597 µM] and -15.2% [at 0.597 µM], respectively.

On to `Cc1cc(SCc2sc(-c3ccc(C(F)(F)F)c(F)c3)nc2C)ccc1OCC(=O)O`, for which the Potency result in [1], in experiment [3], in experiment [4], in experiment [5], in [7] and in [8] was “inactive” throughout.

Turning to `Clc1ccc(CCC(Cn2ccnc2)Sc2c(Cl)cccc2Cl)cc1` (configuration not stated), the Potency was 20.9 µM (active) in experiment [4], 27.6 µM (active) in experiment [6] and 37.2 µM (active) in experiment [7]. In addition, the Potency entry in [9] and in experiment [8] was “inactive” in each case.

With `CC(C)(C)CC(C)(C)c1ccc(O)cc1`, the Potency in experiment [2] was 25 µM (active); in [6], 25.2 µM (active) and 15.5 µM (active). Further, the Potency entry in experiment [3], in experiment [9] and in [7] was “inactive” each time.

For the compound `CC[C@@H](CO)NC(=O)[C@@H]1C=C2c3cccc4c3c(cn4C)C[C@H]2N(C)C1`, the Potency result in experiment [1], in [2], in experiment [6] and in [7] was “inactive” each time.

As to `C[C@H]1O[C@@H](O[C@H]2[C@@H](O)C[C@H](O[C@H]3[C@@H](O)C[C@H](O[C@H]4CC[C@@]5(C)[C@H](CC[C@@H]6[C@@H]5CC[C@]5(C)[C@@H](C7=CC(=O)OC7)CC[C@]65O)C4)O[C@@H]3C)O[C@@H]2C)C[C@H](O)[C@@H]1O`, the Potency in experiment [2] is 0.0864 µM (active); in [3] it was 0.0299 µM (active); in experiment [4], 0.0473 µM (active); in [5] it was 0.0219 µM (active); in experiment [6], 0.011 µM (active); in [7], 0.0075 µM (active).

`O=c1[nH]c2ccccc2n1C1CCN(CCCC(c2ccc(F)cc2)c2ccc(F)cc2)CC1`: the Potency entry in [1] was “inactive”. Moreover, the Potency in [2] was 27.3 µM (active); in experiment [5], 15.5 µM (active); in [6], 17.4 µM (active).

For `COc1ccc(C(=O)c2c(C)n(CCN3CCOCC3)c3ccccc23)cc1`, the Potency entry in experiment [1], in experiment [2], in [3], in [4], in experiment [5] and in experiment [7] was “inactive” throughout. For the same compound, the Potency entry in experiment [8] was “inactive”.

For `Clc1ccc(COC(Cn2ccnc2)c2ccc(Cl)cc2Cl)cc1` (configuration not stated), the Potency result in experiment [1] and in [8] was “inactive” each time. Further, the Potency in experiment [3] was 26.6 µM (active); in [5] it was 15.5 µM (active).

With `CC(C)=CCOc1c2occc2cc2ccc(=O)oc12`, the Potency entry in experiment [1], in experiment [2], in experiment [3], in [4], in [7] and in [8] was “inactive” in each case.
